Laboratory results reported in the supplement of paper PMC6555819.

test system: PPARg DBDmut:RXRa IVT, anti-PPARg (DBD mutation: PPARg1 K132A/R137A, NR concentration 270 nM, RXRa partner concentration 90 nM); assay: PBM binding z-score (relative to random genomic background probes); higher = stronger binding; sequences stand for … in GC…GCGATTGACAGCGTAGAATGAAGG
Method in brief: (§1)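 Binding z-scores were set against random background probes. The data came from custom Agilent 4×180K protein-binding microarrays carrying double-stranded probes with 34-nt variable regions, incubated 1 h with ligand-free nuclear receptor dimers. Partner-specific antibodies detected binding, and scanned fluorescence was regression-normalized.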

Row | Sequence | PBM binding z-score
1 | ACTCGGAGGACAAGGGTCAGAGCTACGCCAGTGA | -0.0175
2 | AGAATTAGGTTATACGTAGATCAGGGAAGAAAGT | 1.46
3 | ATATGTAGGTTATCGGTTCATTCAGTTTGCGCAT | 4.06
4 | TCTGCTAGGTCAGTTGGTAAGCTAACGAGCTGCC | -0.0986
5 | ACTAGCAGGCCAAGGGTCACTCAGGATTAGTCCG | -0.273
6 | CCTAGAAGGCCAGGGTCACTCAAGCATTTCGCTT | -1.14
7 | ATCTCTAGGTAAAGTTCAGTGTAAGATCGATAGA | 1.2
8 | CTAACTAGGTCAAGGACAGTGAATCTCCGCACGC | 2.25
9 | ACTATTAGGTGACTTAGGGCAACCGATACGACGC | 1.48
10 | CCTACTGGGCCAAAAAGATCATTGATGCCGATAA | -0.679
11 | CCAGACAGGTGAAAGGTAACTCGGTCTGGTACGC | -0.38
12 | TCTAGTTGGTCAAAGGTCACACATTCGAAATGCG | 1.17
13 | TCTAGTTGGTCGAAGGTCACACACTCGAAATGCG | 1.01
14 | ATCTCTAGCTAACCAAGTTCAGTGAATGCCGAAC | 0.368
15 | CGTCCAAGGTCAGCAAGTCAGTGAAAGCGACGTG | -0.905
16 | ATCGAAAGGTCGATGTGAGTATAGAGAAAGGGAA | 1.83
17 | TTACCAAGGTGAACGTCGTTGATCCCTCTGTAGA | 0.0811
18 | AGAACGAGGGCACGCTGAGTTGATAGCAGAGTAG | 0.29
19 | CATACAGGGTCAGCTAGGCGAGAGTAGGGACGGC | 0.279
20 | CGTCCATGGTCAATGCTAGGTCAGTGAAAGCATT | -0.309

Row | Sequence | PBM binding z-score
21 | CCGACTGGTGCAGAAAGGTTACCATACCATCCGG | -0.872
22 | ATACGTAGGTTAGCTGGGGTCATTCAGACTAGGC | 0.0785
23 | TCTAGTTGGTCACGGTGGTCACACACGACGGGTA | 1.54
24 | ATATGTAGGTTAAGGGTTATTCAGGTTGGTTCGC | 3.47
25 | TCTGCTACGTCAGTTGGTCAGCTAACGAGCTGCC | 0.134
26 | TCATATAGGTAAACAGGGGAAAGTCCGTAAGTTA | 1.62
27 | ACTATTAGTTGAGACGAGGGCAACCGCTAGGTTG | 0.243
28 | TCTCTGAGGACACGAAAGGTCAGAGCTCGACATC | 0.453
29 | CCTAATGGGCCACGAAAGGTCATTGATTCAGTGA | 0.487
30 | TCTAGTTGGTCAAAGGTCACACGCTCGAAATGCG | 0.719
31 | CCTATTGGGCCATCAGGTCATTGATATCAACGTT | 0.758
32 | TGAATGAGGTTAAAGAGCAGGGAACGTGGCGTCG | -0.099
33 | GTTCGGAGGACAAGGTCAGAGCTTTGTCCGTAGA | -0.706
34 | TCATATAGGTAATACAGGTGAAAGCCGGCATCTA | 1.75
35 | GCTTACGGGTCAAAGGTTATTGCATGAATAGAAT | 2.15
36 | TCTAGTAGGTTACCAATGGGGCATTCAGCTTTCT | 0.435
37 | CGAACGATGGCATGAGTTGATAGCAAATGCCGAT | -0.379
38 | CCGACTGGGGCCGAAAGGTTACCATACCATCCGG | -1.16
39 | CGTCCAAGGTCAAAGGTCAGTTAAGAGATGACGG | 1.21
40 | CCTAGCAGGCCAGGGTCACTCAAGCATTTCGCTT | -0.961

test system: PPARg DBDmut IVT, anti-PPARg (DBD mutation: PPARg1 K132A/R137A, NR concentration 270 nM); assay: as above
Method in brief: as §1

Row | Sequence | PBM binding z-score
41 | ACTCGGAGGACAAGGGTCAGAGCTACGCCAGTGA | 0.0941
42 | AGAATTAGGTTATACGTAGATCAGGGAAGAAAGT | 1.36
43 | ATATGTAGGTTATCGGTTCATTCAGTTTGCGCAT | 4.75
44 | TCTGCTAGGTCAGTTGGTAAGCTAACGAGCTGCC | 0.0442
45 | ACTAGCAGGCCAAGGGTCACTCAGGATTAGTCCG | -0.162
46 | CCTAGAAGGCCAGGGTCACTCAAGCATTTCGCTT | -1.39
47 | ATCTCTAGGTAAAGTTCAGTGTAAGATCGATAGA | 1.55
48 | CTAACTAGGTCAAGGACAGTGAATCTCCGCACGC | 1.42
49 | ACTATTAGGTGACTTAGGGCAACCGATACGACGC | 0.993
50 | CCTACTGGGCCAAAAAGATCATTGATGCCGATAA | -0.158
51 | CCAGACAGGTGAAAGGTAACTCGGTCTGGTACGC | -1.24
52 | TCTAGTTGGTCAAAGGTCACACATTCGAAATGCG | 1.94
53 | TCTAGTTGGTCGAAGGTCACACACTCGAAATGCG | 1.13
54 | ATCTCTAGCTAACCAAGTTCAGTGAATGCCGAAC | 0.475
55 | CGTCCAAGGTCAGCAAGTCAGTGAAAGCGACGTG | -1.02
56 | ATCGAAAGGTCGATGTGAGTATAGAGAAAGGGAA | 0.629
57 | TTACCAAGGTGAACGTCGTTGATCCCTCTGTAGA | 1.09
58 | AGAACGAGGGCACGCTGAGTTGATAGCAGAGTAG | -0.41
59 | CATACAGGGTCAGCTAGGCGAGAGTAGGGACGGC | 0.468
60 | CGTCCATGGTCAATGCTAGGTCAGTGAAAGCATT | -0.685

Row | Sequence | PBM binding z-score
61 | CCGACTGGTGCAGAAAGGTTACCATACCATCCGG | -1.11
62 | ATACGTAGGTTAGCTGGGGTCATTCAGACTAGGC | 0.0192
63 | TCTAGTTGGTCACGGTGGTCACACACGACGGGTA | 0.923
64 | ATATGTAGGTTAAGGGTTATTCAGGTTGGTTCGC | 3.04
65 | TCTGCTACGTCAGTTGGTCAGCTAACGAGCTGCC | 0.236
66 | TCATATAGGTAAACAGGGGAAAGTCCGTAAGTTA | 0.87
67 | ACTATTAGTTGAGACGAGGGCAACCGCTAGGTTG | 0.359
68 | TCTCTGAGGACACGAAAGGTCAGAGCTCGACATC | 1.37
69 | CCTAATGGGCCACGAAAGGTCATTGATTCAGTGA | 0.297
70 | TCTAGTTGGTCAAAGGTCACACGCTCGAAATGCG | 1.69
71 | CCTATTGGGCCATCAGGTCATTGATATCAACGTT | 0.0799
72 | TGAATGAGGTTAAAGAGCAGGGAACGTGGCGTCG | -0.275
73 | GTTCGGAGGACAAGGTCAGAGCTTTGTCCGTAGA | -1.19
74 | TCATATAGGTAATACAGGTGAAAGCCGGCATCTA | 1.32
75 | GCTTACGGGTCAAAGGTTATTGCATGAATAGAAT | 2.94
76 | TCTAGTAGGTTACCAATGGGGCATTCAGCTTTCT | 0.135
77 | CGAACGATGGCATGAGTTGATAGCAAATGCCGAT | -0.0268
78 | CCGACTGGGGCCGAAAGGTTACCATACCATCCGG | -1.62
79 | CGTCCAAGGTCAAAGGTCAGTTAAGAGATGACGG | -0.205
80 | CCTAGCAGGCCAGGGTCACTCAAGCATTTCGCTT | -1.38
